# About 83,000 compounds went through this panel and 20% of them were active in at least one assay; those are over-represented in the sample as a whole.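 Treatment: one concentration, 48 hours, 96-well format. Scoring: percent growth, with anything below 10 considered active.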 Unmarked numbers belong to inactive results. The source made the active and inactive calls.
# Assays:
# Assay in all cases: NCI-60 one-dose screen, 48 h (100 = growth as untreated, 0 = no growth, -100 = all killed)
# Conditions in all cases: 10 µM unless noted
# HCT-15 colon = test system: HCT-15 colon
# HT29 colon = test system: HT29 colon
# SNB-75 CNS = test system: SNB-75 CNS
# SNB-19 CNS = test system: SNB-19 CNS
# U251 CNS = test system: U251 CNS
# PC-3 prostate = test system: PC-3 prostate
# SK-MEL-5 melanoma = test system: SK-MEL-5 melanoma
# UACC-62 melanoma = test system: UACC-62 melanoma
# SK-MEL-28 melanoma = test system: SK-MEL-28 melanoma
# SK-MEL-2 melanoma = test system: SK-MEL-2 melanoma
# EKVX NSCLC = test system: EKVX NSCLC
# SN12C renal = test system: SN12C renal
# UO-31 renal = test system: UO-31 renal
# TK-10 renal = test system: TK-10 renal
# ACHN renal = test system: ACHN renal
# CAKI-1 renal = test system: CAKI-1 renal
# A498 renal = test system: A498 renal
# CCRF-CEM leukemia = test system: CCRF-CEM leukemia
# MOLT-4 leukemia = test system: MOLT-4 leukemia
Compound,growth (HCT-15 colon),growth (HT29 colon),growth (SNB-75 CNS),growth (SNB-19 CNS),growth (U251 CNS),growth (PC-3 prostate),growth (SK-MEL-5 melanoma),growth (UACC-62 melanoma),growth (SK-MEL-28 melanoma),growth (SK-MEL-2 melanoma),growth (EKVX NSCLC),growth (SN12C renal),growth (UO-31 renal),growth (TK-10 renal),growth (ACHN renal),growth (CAKI-1 renal),growth (A498 renal),growth (CCRF-CEM leukemia),growth (MOLT-4 leukemia)
Cc1ccccc1-c1nc(C(Cl)Cl)nc2cc(-c3ccccc3)nn12,36.1%,13.7%,8.7% (active),69.8%,47.2%,62%,86.4%,74.4%,97.3%,101%,57.8%,81.4%,57.2%,65.1%,41.1%,44.8%,85.4%,102%,83.9%
O=C1c2cccc3cccc(c23)C(=O)N1CC#Cc1ccc2c3c(cccc13)C(=O)N(CCO)C2=O,82.1%,96.5%,69.9%,96.3%,93.1%,84.8%,90.8%,93.1%,112%,102%,76.3%,90.7%,57.3%,165%,87.1%,56.8%,105%,80.6%,62.3%
CC1(C)NCCC[C@]2(C)[C@H]3CC[C@@H]4[C@H]5[C@H](C(=O)/C=C/c6ccccn6)CC[C@]5(CO)CC[C@@]4(C)[C@]3(C)CC[C@@H]12,-4.7% (active),-13.5% (active),105%,77.6%,-21.6% (active),22.2%,56.3%,72.8%,88.3%,108%,101%,62.4%,66.8%,176%,73.4%,32.7%,84%,12.3%,3.77% (active)
N#C/C(=C\c1ccc(-c2ccc(Cl)cc2)o1)c1nc(-c2ccco2)cs1,86.3%,102%,86.5%,93.4%,96.9%,92.8%,91.1%,79.7%,97.5%,102%,48.6%,92.8%,74.3%,62.2%,101%,89.3%,108%,93.9%,97.5%
CN1CCN(CCOc2ccc(-c3cnc4c(-c5cccc(F)c5)cnn4c3)cc2)CC1,2.6% (active),4.57% (active),88.1%,83.9%,46.6%,51.2%,72%,78.3%,92.1%,97.8%,76.3%,60.6%,39.2%,102%,70.2%,64.5%,45.2%,20.9%,16.6%
CCN1CCN(C(=O)[C@]23CCC(C)(C)C[C@@H]2C2=CC[C@@H]4[C@@]5(C)C/C(=C/c6ccncc6)C(=O)C(C)(C)[C@@H]5CC[C@@]4(C)[C@]2(C)CC3)CC1,-63.9% (active),-39.8% (active),25%,-16.1% (active),-77.2% (active),-5% (active),-98.8% (active),-86% (active),-82.5% (active),-30.8% (active),15.3%,-70.1% (active),-92.7% (active),32.3%,3.29% (active),23.2%,-22.6% (active),3.73% (active),-12.2% (active)
N=C(N)c1ccc(S(N)(=O)=O)cc1,104%,105%,96.1%,99.1%,99.4%,98.4%,95.3%,99.2%,104%,99.9%,96.2%,94.5%,72.6%,96.6%,108%,92.5%,92%,107%,102%
COc1cc2nc(Cl)nc(Nc3cccc(C(=O)/C=C/c4ccc(Cl)cc4)c3)c2cc1OC,2.93% (active),19.6%,81.3%,54.6%,50.7%,56%,83.9%,62.8%,74.2%,96.4%,71.7%,70.5%,57.1%,149%,56%,51.9%,77.3%,19.4%,33.5%
CCc1nnc(NC(=O)c2ccoc2COc2ccccc2)s1,24.3%,28.6%,8.1% (active),42.4%,49.7%,67%,44.5%,34.8%,51.2%,54.3%,58.2%,55.7%,60.7%,108%,64.8%,41.9%,59.2%,39.3%,25.3%
CC(=O)n1c(/C(C#N)=C/c2ccc(N(C)C)cc2)cc2ccccc21,23.9%,9.7% (active),-6.19% (active),35.8%,36.4%,39.4%,29.7%,26.8%,60.8%,47.9%,36.8%,42.9%,52.6%,91.3%,47.5%,37.7%,2.85% (active),21.1%,33.1%
N#C/C(=C\c1ccc(-c2ccc(Br)cc2)o1)c1nc(-c2cccs2)cs1,98.8%,105%,97%,95.1%,99.3%,95.9%,99.6%,86.2%,99.1%,109%,79.6%,94.5%,82.1%,185%,105%,100%,99%,94.1%,97%
O=c1[nH]c(=S)[nH]c2nc[nH]c12,99.5%,103%,84.6%,107%,105%,96.9%,110%,97.6%,110%,117%,97.2%,96.2%,62.7%,113%,104%,108%,93.4%,106%,97.8%
N#C/C(=C\c1ccc(-c2cccc(C(F)(F)F)c2)o1)c1nc(-c2ccco2)cs1,71.7%,99.8%,82.2%,93.8%,96.4%,90%,88.1%,78.1%,97.7%,103%,43%,89.2%,62.8%,49.1%,87.2%,87.1%,104%,93.7%,93%
CC(=O)Oc1ccccc1C(=O)/C=C/c1cccc([N+](=O)[O-])c1,54.9%,48.8%,60.2%,81.1%,54.3%,71.1%,89.3%,85.7%,95.6%,96.2%,75.6%,78.9%,-28.1% (active),134%,75.3%,67.6%,92.6%,5.04% (active),50.8%
O=C(O)c1cccc2c1C(=O)N(c1ccc3c(c1)Cc1ccccc1-3)C2=O,108%,99.9%,91.6%,111%,111%,97.6%,110%,112%,110%,99%,111%,111%,85.6%,100%,113%,109%,104%,104%,101%
COc1cnc2c(c1)C(=O)c1c-2n(CCCN2CCN(CCO)CC2)c(=O)c2cc([N+](=O)[O-])ccc12,-26.3% (active),-85.7% (active),73.1%,-1.88% (active),-84.2% (active),44.4%,53.9%,37.8%,102%,108%,66%,54%,36.6%,97.2%,25.1%,37.8%,-5.96% (active),-5.14% (active),0.798% (active)

# — PubChem BioAssay (NCI)
